# This is a sample that favours compounds with a hit; in the whole collection about 4.2% have one here.
# Hsp70 act – switches on Hsp70 transcription; HeLa Hsp70 promoter luciferase reporter, luminescence; scaled: vehicle 0, proteasome-inhibitor control 100%; activation, % at 10 µM; actives 0.04% (n = 200,000);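 active = activation above the mean across all tested compounds plus 3 SD, cutoff set per campaign, cut at about 5.5% in these data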;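 note: 100% = MG132 at 30 µM as the positive control and 0% = DMSO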
# CHOP inh – inhibitors of CHOP induction in ER stress response; actives 3.8% (n = 220,000); AID 2732; CHO-K1 CHOP-promoter luciferase, tunicamycin-induced, 15-18 h; inhibition, % at 10 µM;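 active = compounds that reduced the stress-induced luciferase reporter signal by more than about 70% of percent inhibition, limit read from the data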;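 note: 0% = tunicamycin plus vehicle and 100% = wells without tunicamycin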
# S1P4 ag – agonists of human S1P4 receptor; actives 0.35% (n = 220,000); activation, % at 4.98 µM; S1P4-expressing cell line, agonist reporter assay; AID 1509; O95977; in the data active = activation above about 11%;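 note: 0% = DMSO vehicle and 100% = reference agonist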
# Target sequence (O95977 whole entry, looked up): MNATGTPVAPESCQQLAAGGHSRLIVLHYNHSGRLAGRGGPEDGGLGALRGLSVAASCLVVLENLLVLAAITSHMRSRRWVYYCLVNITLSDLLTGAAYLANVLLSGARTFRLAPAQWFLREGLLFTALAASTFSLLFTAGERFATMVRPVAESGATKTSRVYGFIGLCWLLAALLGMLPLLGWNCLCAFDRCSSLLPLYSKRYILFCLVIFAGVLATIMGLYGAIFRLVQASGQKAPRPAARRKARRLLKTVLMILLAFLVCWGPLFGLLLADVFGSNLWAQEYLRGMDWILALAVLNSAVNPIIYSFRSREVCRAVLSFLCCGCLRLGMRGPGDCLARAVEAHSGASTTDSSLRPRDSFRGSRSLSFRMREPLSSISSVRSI
# S1P4 antagonist – blocks the human S1P4 receptor | O95977 | S1P4-expressing cells, antagonist mode, reporter read-out | inhibition, % at 4.98 µM | actives 0.26% (n = 220,000); in the data active = inhibition above about 29%;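 note: 0% = wells stimulated with agonist and 100% = vehicle wells without agonist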
# An asterisk follows results filed as active; . = no result given.
SMILES,Hsp70 act,CHOP inh,S1P4 ag,S1P4 antagonist
COc1ccc(N2C(=S)N=C(Nc3ccccc3)C23CCCCC3)cc1,-0.3,101.4*,1.0,-9.3
Nc1nc2n(n1)C(c1ccco1)CC(c1ccc(Cl)cc1Cl)N2 (stereo unspecified),-0.5,11.6,1.8,2.8
CC(C)(C)c1cn(-c2ccc(F)cc2)c(=S)[nH]1,-0.3,41.9,0.4,-11.0
COc1ccc(C(C(=O)NC2CCCCC2)N(C(=O)Cc2c[nH]c3ccccc23)c2ccccc2C)cc1OC (stereo unspecified),-0.3,37.9,-2.0,-15.8
Cc1ccc(C(=O)N/N=C\c2cc3c(cc2Br)OCO3)s1,-0.3,92.9*,-0.2,-7.4
Cc1ccc(/C(N)=N/OC(=O)c2cc(-c3ccccc3)nc3ccccc23)cc1,-0.3,43.1,1.3,3.0
Cc1nc(N2CCCCC2)c2c(C)c(C(=O)Nc3cccc(C(F)(F)F)c3)sc2n1,-0.3,34.8,-4.0,10.9
C(=N\Nc1nc2ccccc2[nH]1)/c1ccccn1,-0.5,84.7*,1.0,-11.6
COc1ccc(CCn2c(C3CCCCC3)nc3c(c(=O)c4ccccc4n3C)c2=O)cc1OC,.,25.6,-1.7,7.3
Cc1ccc2c(c1)C(c1ccncc1)=NNC(c1ccc(C(C)C)cc1)=N2,-0.2,98.4*,0.3,-11.6
O=C(O)CCSc1ncnc2sc(-c3ccccc3)cc12,.,88.9*,-0.5,1.3
CCCCCCn1c(CN2CCCCC2CC)nc2c1c(=O)n(C)c(=O)n2C (stereo unspecified),-0.4,92.3*,-0.4,3.3
Cc1c(NC(=O)c2cc3c(s2)-c2ccccc2OC3)cccc1[N+](=O)[O-],-0.2,29.8,1.8,12.8
CSc1ccc(/C=N/Nc2cccc(C(=O)O)c2)cc1,0.1,84.9*,0.3,-13.3
Cc1cccc(/C=N/NC(=O)c2cc3c(s2)-c2ccccc2CC3)c1,-0.2,34.1,-1.3,1.0
Cc1cc2ccccn2c1C(=O)c1ccc(N/N=C/c2ccc(C(=O)O)cc2)c([N+](=O)[O-])c1,.,103.0*,1.1,-7.9
CCOC(=O)N1CCN(C(=O)c2cc(-c3ccc(OCC)cc3)nc3ccccc23)CC1,-0.1,.,-0.2,-6.4
COc1cc(OC)cc(C(=O)N2CCCc3ccccc32)c1,-0.1,11.2,0.5,-6.2
CSc1ccccc1NC(=O)CSCc1ccc(Br)cc1,-0.3,51.3,1.7,-1.4
COc1cc(S(=O)(=O)Nc2ccc(C)cc2)ccc1N=Cc1c(C)c(C#N)c(=O)n(C)c1O,0.0,74.2*,-1.6,-23.3
COC(=O)c1cc(=O)n(Cc2cccs2)c(=Nc2ccc(F)cc2)s1,0.3,-19.7,-0.2,21.8
COCCn1c(-c2ccc(OC(F)(F)C(F)C(F)(F)F)cc2)nc2c1c(=O)[nH]c(=O)n2CC(C)C (stereo unspecified),-0.1,73.3*,-3.0,7.0
Cc1ccc(OCC(=O)O/N=C(\N)Cc2cccs2)cc1C,-0.3,.,0.4,2.9
CCN(CC)N=Nc1ccc(S(=O)(=O)N2CCSC2C(=O)O)cc1 (stereo unspecified),0.2,0.4,0.2,-5.2
O=C(O)c1cccc(N/N=C/c2cccs2)c1,-0.5,84.4*,-1.1,18.6
SMILES,Hsp70 act,CHOP inh,S1P4 ag,S1P4 antagonist
CCOc1ccc(C(=O)NCCc2ccccc2)cc1,-0.3,44.8,2.4,-12.6
COc1ccc(C2Nc3ccc4ccccc4c3-c3c2c(=O)oc2ccccc32)cc1 (stereo unspecified),0.0,66.1,1.8,8.9
c1ccc2c(N3CCCCC3)nc(N3CCOCC3)nc2c1,0.1,-14.7,0.8,-3.4
Cc1ccc2nc(SCc3ccc([N+](=O)[O-])cc3)[nH]c2c1,-0.2,61.1,-3.7,-11.9
CC1CCN(S(=O)(=O)c2ccc(C(C)C)cc2)CC1,-0.1,42.4,0.1,12.1
Cc1ccc(S(=O)(=O)NC(C)C(c2cccs2)N2CCN(c3ccccc3)CC2)cc1 (stereo unspecified),-0.2,78.3*,0.7,-3.3
CCOC(=O)c1ccc(NC(=O)Nc2ccc(F)cc2)cc1,0.1,46.6,-4.7,-10.2
CN1CCN(CCP(=O)(c2ccccc2)c2ccccc2)CC1,-0.2,72.6*,0.9,-9.2
Nc1cc(C(=O)OCC(=O)NCC2CCCO2)ccc1Cl (stereo unspecified),0.0,-0.7,-2.8,-10.4
O=C1c2cccc(OCc3ccc(F)cc3)c2CCN1Cc1ccc(F)cc1,-0.5,85.0*,-0.3,-8.5
Cc1ccc(S(=O)(=O)Cc2ccc(C(=O)N3CCN(c4cc(C)ccc4C)CC3)o2)cc1,-0.6,95.4*,1.1,-25.1
Oc1ccc(-c2csc(Nc3ncccn3)n2)c(O)c1,0.0,93.5*,-0.3,-2.0
O=C(CSc1nnc(-c2ccccc2)o1)Oc1ccc(Br)cc1,-0.2,81.4*,3.1,-8.2
COc1cccc(-c2cc(C(=O)Nc3c(C)nn(Cc4ccccc4)c3C)no2)c1,-0.2,29.6,-2.2,5.9
